Usually AC50 stands for the concentration at which the activity in the assay is half-maximal.

Calls of active or inactive are those of the source. Rule for the calls: active = hit-call score of the fitted dose curve at least 0.9, where 1 is the maximum; inactive = score below 0.9.

The test in a line: IUF_NPC1_viability_72hr: Viability Assessment at 72 hours in the Leibniz Research Institute for Environmental Medicine (IUF) Neural Progenitor Cell Proliferation Assay (NPC1) (AID 2284209). The method, then:
IUF_NPC1 is a cell-based, multiplexed assay that uses hNPC, a human primary neural progenitor cells, with measurements taken at 72 hours after chemical dosing in a 96-well plate. Human neural progenitor cells (hNPC) are generated from human fetal brain cortex at gestational week (GW) 16-19. Grown in suspension culture and under proliferative conditions (proliferation media and growth factors), these cells represent neural progenitor cell proliferation. In the NPC1 assay, hNPC's are exposed to the test compound for 72h. Cell proliferation is assessed as an increase in sphere area using automated phase contrast imaging and as incorporation of Bromodeoxyuridine (BrdU) during DNA synthesis using a luminescence-based cell proliferation ELISA. In parallel, the cell viability is assessed using an alamar blue viability assay and the cytotoxicity using a lactate dehydrogenase dependent membrane integrity assay.IUF_NPC1_viability_72hr is one of 4 assay components measured from the IUF_NPC1 assay. It is designed to measure cell viability assessed as mitochondria-dependent reduction of resazurin to resorufin using the alamar blue cell viability assay. Viability is measured as a fluorescence signal (relative fluorescence unit) in a multiplate reader. Data from the IUF_NPC1_viability component was analyzed at the endpoint IUF_NPC1_viability in the positive analysis fitting direction relative to DMSO as the negative control and baseline of activity. Using a type of viability reporter, gain or loss-of-signal activity can be used to understand viability effects.
After the cell expansion period, the cells are cultured for up to four weeks in which they are passaged every week. Between one to three days after passaging, depending on the size chosen for passaging, spheres at a size of 0.3 mm are used in the assay. For the assessment of neural progenitor cell proliferation, the spheres are plated in poly-Hema coated 96-well U-bottom plates filled with proliferation medium containing growth factors (EGF and FGF). One 0.25 - 0.35 mm big sphere is plated in the middle of each well. Within 3 days NPCs proliferate and grow in size. Cultivation during the test method is performed at 37C and 5% CO2 at a pH of 7.2-7.6. As a positive control, spheres are cultivated in the absence of growth factors (EGF and FGF), which dramatically reduces proliferation. Exposure starts on the plating day (day 0) and is continued over three days, without chemical renewal, until the experiment is terminated. The assay is terminated by the assessment of cell viability, cytotoxicity, and proliferation by BrdU. All endpoints are generated from the same experimental run and from each well/sphere in the 96-well plate.
Consider `COP(=S)(OC)Oc1ccc([N+](=O)[O-])cc1`, for which the molecule was called inactive. On the same count and under the same terms, the result for `O=[N+]([O-])/N=C1\NCCN1Cc1ccc(Cl)nc1` reads “inactive”.

With `O=S1OCC2C(CO1)C1(Cl)C(Cl)=C(Cl)C2(Cl)C1(Cl)Cl` (stereo not drawn), the AC50 is 2.63 µM (active). Regarding `CC1(c2ccc(Oc3ccccc3)cc2)OC(=O)N(Nc2ccccc2)C1=O` (stereo not drawn), the result was inactive.

For the molecule `O=C(O)C(F)(F)C(F)(F)C(F)(F)C(F)(F)C(F)(F)C(F)(F)C(F)(F)F`, the call was inactive. The same measure, in the same setting: the result for `O=C(O)COc1ccc(Cl)cc1Cl` reads “inactive”. Same read-out and setting: for `CCC(C)(C)C(=O)OC1=C(c2ccc(Cl)cc2Cl)C(=O)OC12CCCCC2` the value was “inactive”. On the same count and under the same terms, the result for `CC1(C)C(C=C(Cl)Cl)C1C(=O)OC(C#N)c1ccc(F)c(Oc2ccccc2)c1` (stereo not drawn) reads “inactive”. Consider `COP(=O)(OC)OC=C(Cl)Cl`, for which the AC50 is 91.4 µM (active). As for `CNC(=O)CSP(=S)(OC)OC`, the result was inactive. Still for that read-out and setting: for `CC(C)N(C(=O)COc1nnc(C(F)(F)F)s1)c1ccc(F)cc1` the value was “inactive”; for `O=S(=O)(O)C(F)(F)C(F)(F)C(F)(F)C(F)(F)C(F)(F)C(F)(F)C(F)(F)C(F)(F)F`, “inactive”; for `CC[C@H](C)[C@H]1O[C@]2(C=C[C@@H]1C)C[C@@H]1C[C@@H](C/C=C(\C)[C@@H](O[C@H]3C[C@H](OC)[C@@H](O[C@H]4C[C@H](OC)[C@@H](O)[C@H](C)O4)[C@H](C)O3)[C@@H](C)/C=C/C=C3\CO[C@@H]4[C@H](O)C(C)=C[C@@H](C(=O)O1)[C@]34O)O2` (tested in a mixture with another compound), “inactive”.

The values are drawn from PubChem BioAssay (EPA / NIEHS).
